The panel holds about 83,000 compounds, 20% with a hit somewhere; the sample as a whole holds those more often.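 Values shown are percent growth following 48 h exposure of cells in 96-well plates to a single concentration of compound; below 10 was considered active.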 A number with no mark means an inactive call. The source made the active and inactive calls.
Assays:
Assay in all cases: NCI-60 one-dose screen, 48 h (100 = growth as untreated, 0 = no growth, -100 = all killed)
Settings in all cases: 10 µM unless noted
[1] = tested on: SK-MEL-2 melanoma
[2] = tested on: EKVX NSCLC
[3] = tested on: SN12C renal
[4] = tested on: TK-10 renal
[5] = tested on: ACHN renal
[6] = tested on: A498 renal
[7] = tested on: CCRF-CEM leukemia
[8] = tested on: MOLT-4 leukemia
[9] = tested on: SR leukemia
[10] = tested on: RPMI-8226 leukemia
[11] = tested on: OVCAR-8 ovarian
[12] = tested on: OVCAR-5 ovarian
[13] = tested on: OVCAR-4 ovarian
[14] = tested on: SK-OV-3 ovarian
[15] = tested on: IGROV1 ovarian
[16] = tested on: OVCAR-3 ovarian
[17] = tested on: HS 578T breast
[18] = tested on: NCI/ADR-RES ovarian
[19] = tested on: T-47D breast

Row | Compound | growth [1] | growth [2] | growth [3] | growth [4] | growth [5] | growth [6] | growth [7] | growth [8] | growth [9] | growth [10] | growth [11] | growth [12] | growth [13] | growth [14] [%] | growth [15] | growth [16] | growth [17] | growth [18] | growth [19]
1 | N#Cc1ccc(N2Cc3cc(Cl)ccc3OC3=C2C(=O)N(Cc2ccccc2)C3=O)cc1 | -38.7% (active) | 43.8% | -39.5% (active) | -66.3% (active) | -85.6% (active) | 129% | -9.47% (active) | -24.7% (active) | -25.7% (active) | -23.3% (active) | 4.56% (active) | -5.13% (active) | -7.68% (active) | 94.2 | 13% | -82.1% (active) | 38.1% | 6.99% (active) | -60.1% (active)
2 | O=C1NN(c2ccccc2)C(c2ccc(Cl)cc2)N2CCC[C@H]12 (stereo not given in full) | 107% | 94.8% | 105% | 111% | – | 84.5% | 107% | 99.5% | 111% | 102% | 98.1% | 103% | 95.7% | 107 | 98.6% | 93.4% | 91.6% | 93.1% | 100%
3 | COc1ccc(/C=C/C(=O)c2ccc(NC(=O)CSc3nnc(-c4ccc(OC)c(OC)c4)n3-c3ccccc3)cc2)cc1 | 74.7% | 66% | 40.5% | 101% | 59.9% | 93.5% | -20.9% (active) | 10.8% | -38.2% (active) | -25% (active) | 11.4% | 112% | 91.3% | 85.1 | -36.7% (active) | 59.8% | 86.6% | 57.4% | 36.2%
4 | O=c1[nH]c(-c2cccc(F)c2)cc2cc(F)ccc12 | 67.4% | 39.3% | 49.3% | 58.5% | 47% | 21.9% | 13.6% | 21.9% | 22.5% | 22.5% | 30.2% | 48.4% | 63.4% | 26.1 | 40.1% | -11.9% (active) | 34.7% | 6.86% (active) | 49.8%
5 | C=CCn1c(CN2CCN(c3cc4c(cc3F)c(=O)c(C(=O)O)cn4C3CC3)CC2)n[nH]c1=S | 104% | 101% | 104% | 88.9% | 102% | 98.2% | 90.1% | 94.2% | 99.1% | 109% | 100% | 94% | 105% | 108 | 96.2% | 102% | 95% | 99.2% | 103%
6 | CC(=O)Nc1c(C(=O)Nc2ccccc2)sc2nc3c(cc12)C(OC(C)=O)CCC3 (stereo not given) | 89.8% | 99.6% | 89.6% | 75.9% | 59.5% | -1.22% (active) | 94.6% | 100% | 80% | 107% | 105% | 108% | 108% | 46.6 | 109% | 104% | 102% | 88.4% | 93.5%
7 | Cc1cc(C)nc(NS(=O)(=O)c2ccc(Nc3ccc4c5c(n(CCCN(C)C)c(=O)c4c3)-c3ccccc3C5=O)cc2)n1 | 108% | 90.5% | 85% | 87.9% | 89.7% | 90.7% | 42.2% | 15.2% | 23.4% | 85.4% | 74.4% | 111% | 107% | 96.1 | 74.2% | – | 93.2% | 98.6% | 102%
8 | Nn1c(SCC(=O)Nc2ccc(Cl)cc2)nnc1-c1cc(F)c(Cl)cc1Cl | 83.4% | 90.9% | 97.8% | 97.6% | 87.2% | 65.2% | 92.8% | 80.4% | 56.5% | 76.8% | – | 66.5% | 85.9% | 89.9 | 89.9% | 84.2% | 99.7% | 93.5% | 67.3%
9 | Nc1ccc2c(c1)C(=O)C(=O)c1c-2nc2ccccn12 | -32.1% (active) | 31.5% | -81% (active) | 115% | -58.8% (active) | -19.3% (active) | 13.6% | -32.8% (active) | 2.06% (active) | 14.7% | 8.18% (active) | -47.4% (active) | -95.4% (active) | 30.7 | -40.3% (active) | -19.8% (active) | -6.56% (active) | 11.7% | -53.5% (active)
10 | O=C1NC(SCc2ccc(F)cc2)=N/C1=C/c1cccc(OCc2ccc(Cl)cc2)c1 | 99.4% | 66.3% | 22.1% | -5.9% (active) | -53.7% (active) | -5.28% (active) | 54.8% | 51.2% | 20.6% | 53.5% | 52.8% | 66.1% | -48.4% (active) | 55.4 | 26.6% | 18.1% | 29.6% | 65.8% | 53.5%
11 | COc1cc2c(cc1OC)C(Sc1ccc(Cl)cc1)c1c(nc(N)c(C#N)c1N)O2 (stereo not given) | -21.1% (active) | 1.68% (active) | 1.66% (active) | -12.6% (active) | -66.9% (active) | 66.4% | -7.67% (active) | 0.994% (active) | -13.3% (active) | -24.2% (active) | 1.28% (active) | 10.8% | -14.8% (active) | 56.1 | -25.5% (active) | -69.6% (active) | 30.8% | 1.5% (active) | -3.7% (active)
12 | COc1cc(-c2nn(-c3ccc(Br)cc3)cc2CO)ccc1O | 100% | 92.5% | 97.1% | 110% | 100% | 77.2% | 54.9% | 57.1% | 65.4% | 84.6% | 94.9% | 101% | 94.7% | 105 | 115% | 103% | 88.9% | 99.3% | 80.3%
13 | Cc1ccn2c3c(c(C(=O)O)c2c1)C(=O)c1ccccc1C3=O | 68.9% | 83% | 78.8% | 142% | 86.2% | 89.2% | 89.5% | 84.8% | 80% | 90.6% | 80.1% | 121% | 69.9% | 98.3 | 81.3% | 45.6% | 43.7% | 85.2% | 90.7%
14 | CCOC(=O)c1c(C)nc2c(c1N)/C(=C/c1cccs1)C(=O)N2c1ccc(OC)cc1 | 33% | 49.8% | 39.4% | 35.7% | – | 35.1% | 92.2% | 80.5% | 55.8% | 74.5% | 20.5% | 102% | 13.9% | 36.6 | 45.7% | 32.3% | 25% | 29% | 19%
15 | COc1cc(NC(=O)Nc2cnc(Nc3ccc(N4CCOCC4)cc3)nc2Oc2ccc(C(F)(F)F)cc2)cc(OC)c1 | 108% | 106% | 102% | 116% | – | 110% | 89.4% | 90.5% | 79.9% | 92.5% | 100% | 116% | 111% | 104 | 104% | 110% | 99.4% | 104% | 98.4%
